Experimental data as given in PubChem BioAssay (NCI).
The panel holds about 83,000 compounds, 20% with a hit somewhere; the sample as a whole holds those more often.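 Activity criterion: percent growth below 10, measured after cells in 96-well plates were exposed to a single compound concentration for 48 hours.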 A number with no mark means an inactive call. Activity calls are given as the source filed them.

Tests used:
Assay in all cases: NCI-60 one-dose screen, 48 h (100 = growth as untreated, 0 = no growth, -100 = all killed)
Conditions in all cases: 10 µM
[1] = tested on: DU-145 prostate
[2] = tested on: K-562 leukemia
[3] = tested on: MALME-3M melanoma
[4] = tested on: MDA-MB-231 breast
[5] = tested on: RXF 393 renal
[6] = tested on: SF-268 CNS
[7] = tested on: SF-295 CNS
[8] = tested on: SF-539 CNS
[9] = tested on: UACC-257 melanoma
[10] = tested on: M14 melanoma
[11] = tested on: HCT-15 colon
[12] = tested on: SNB-75 CNS
[13] = tested on: SNB-19 CNS
[14] = tested on: U251 CNS
[15] = tested on: PC-3 prostate
[16] = tested on: SK-MEL-5 melanoma
[17] = tested on: UACC-62 melanoma
[18] = tested on: LOX IMVI melanoma
[19] = tested on: SK-MEL-28 melanoma
[20] = tested on: HT29 colon

Row | SMILES | growth [1] | growth [2] | growth [3] | growth [4] | growth [5] | growth [6] | growth [7] | growth [8] | growth [9] | growth [10] | growth [11] | growth [12] | growth [13] | growth [14] | growth [15] | growth [16] | growth [17] | growth [18] | growth [19] | growth [20]
1 | N#Cc1c(-c2ccccc2)nc(SCC(=O)N2CCOCC2)[nH]c1=O | 112% | 89.8% | 92.4% | 114% | 117% | 104% | 97.1% | 97.1% | 97% | 100% | 103% | 61.4% | 111% | 105% | 98.1% | 102% | 100% | 91.9% | 114% | –
2 | Cc1ccc2nc3[nH]c(=O)[nH]c(=O)c3c(N)c2c1 | 77.2% | 96.2% | – | 95.8% | 77.7% | 88.5% | 90.9% | 92.3% | 88.9% | 96% | 84% | 90% | 86.2% | 89.1% | 85.6% | 84% | 47.3% | 75.2% | 98.3% | 83.3%
3 | S=C(Cc1ccc(-c2ccccc2)cc1)N1CCOCC1 | 104% | 95.3% | – | 84.7% | 103% | 101% | 93.6% | 99% | 107% | 101% | 104% | 83.1% | 110% | 96.6% | 76.7% | 92.9% | 87.2% | 92% | 106% | 103%
4 | CC(=O)CS(C)(=O)=O | 106% | 102% | – | 108% | 111% | 104% | 115% | 109% | 96.4% | 108% | 110% | 96.9% | 102% | 102% | 103% | 98% | 108% | 101% | 113% | 107%
5 | COc1cc(OC)cc(-c2n/c(=C\c3c(O)[nH]c4ccc(OC)cc34)cc3c2=Nc2ccccc2-3)c1 | 3.54% (active) | -9.91% (active) | – | 3.25% (active) | 79.7% | 73.6% | 98.4% | 108% | 115% | 21.4% | 44.6% | 103% | 78% | 19.7% | 94.9% | 94.4% | 110% | 30.4% | 102% | 15.6%
6 | O=[N+]([O-])c1ccc2c(c1)Cc1cc(I)ccc1-2 | 116% | 95.6% | – | 102% | 101% | 103% | 82.5% | 116% | 108% | 101% | 108% | 106% | 109% | 96% | 101% | 97.1% | 108% | 116% | 111% | 91.6%
7 | CCCCCN(CCCCC)C(C)C(O)c1ccc2cc(Cl)c3ccccc3c2c1 (centres undefined) | 109% | 81.4% | – | 92.7% | 97.5% | 102% | 82.7% | 104% | 97.7% | 93.1% | 93.1% | 93.8% | 104% | 90% | 80.6% | 89.9% | 88.2% | 94.3% | 108% | 55.5%
8 | C=CCNCCCN1C(=O)c2ccc3c4c(ccc(c24)C1=O)C(=O)N(CCCNCC=C)C3=O | -94.8% (active) | 0.431% (active) | – | 1.35% (active) | -94.1% (active) | -22.1% (active) | -76.9% (active) | -88.7% (active) | -84% (active) | -84.8% (active) | -72.4% (active) | -98.2% (active) | -91.2% (active) | -73.9% (active) | -15.5% (active) | -99.3% (active) | -80.4% (active) | -77.5% (active) | -76.3% (active) | -17.1% (active)
9 | COc1ccc(Cn2cc3c(c2-c2cc(OC)c(OC)c(OC)c2)CCc2cnoc2-3)cc1[N+](=O)[O-] | 10.1% | 15.3% | – | 25.6% | 10.5% | 47.6% | -15.3% (active) | -10.5% (active) | 78.1% | 11.4% | 34.2% | 18.5% | 43.2% | 39.8% | 27.6% | 16% | 35.4% | 39.6% | 68.9% | 13.1%
10 | COC1OC2COC(c3ccccc3)OC2C(=O)C1NC(=O)c1ccccc1 (centres undefined) | 95.6% | 127% | – | 94.1% | 122% | 99.1% | 88.5% | 101% | 104% | 99.8% | 101% | 83% | 94.9% | 109% | 85% | 108% | 93.7% | 90.1% | 109% | 105%
11 | COc1cc(/C=C/C(=O)c2cc(-c3ccc(F)cc3)ccc2O)cc(OC)c1OC | 91.1% | 34.5% | – | 60.7% | 104% | 85.7% | 95.1% | 89% | 68.4% | 86.2% | 84.2% | 91.9% | 86.8% | 79.9% | 54.6% | 48.1% | 58.5% | 48.9% | 100% | 87.1%
12 | O=c1oc2c3ccc4cnccc4c3[nH]c2c2ccccc12 | 16.9% | 21.1% | -80.8% (active) | 68.2% | – | 23% | 75.6% | -72.1% (active) | 1.25% (active) | 67.3% | 80.9% | – | 14.6% | -35% (active) | 71.4% | 28.3% | 73.2% | 13.5% | 5.14% (active) | –
13 | CC(=O)OC1Oc2ccccc2-c2oc(=O)c(-c3cc(=O)oc4cc(O)ccc34)cc21 (centres undefined) | 78.3% | 33.2% | 68.9% | 86.3% | – | 97.1% | 73.6% | 89% | 80.1% | 72.1% | 80.8% | 76% | 95% | 89.6% | 75.9% | 80.1% | 84.9% | 83.8% | 111% | –
14 | O=C(NCc1cn(Cc2cccc(Oc3ccccc3)c2)nn1)c1cccnc1Nc1ccccc1 | 59.8% | 31.9% | – | 63.7% | 33.6% | 60.5% | 50.1% | 54.5% | 77% | 33.6% | 30.7% | 54.2% | 67.1% | 42.2% | 44.5% | 40.8% | 53.5% | 45.1% | 47.8% | 47.8%
15 | Cc1cc(=O)oc2cc(OCc3cn(CC(O)CO)nn3)ccc12 (centres undefined) | 103% | 96.1% | 109% | 104% | – | 109% | 107% | 95.9% | 112% | 106% | 105% | 132% | 105% | – | 110% | 25.5% | 97.4% | 103% | 128% | 115%
16 | C=CCn1ccc(=O)nc1SC | 117% | 103% | – | 109% | 129% | 108% | 107% | 105% | 102% | 104% | 110% | 91.2% | 106% | 102% | 95.7% | 112% | 105% | 99.7% | 112% | 97.6%
17 | CCOc1nc(-c2ccccc2)cc2c(O)c(C(=O)NCCCO)[nH]c(=O)c12 | 100% | 111% | – | 102% | 63.2% | 103% | 77.5% | 93.9% | 122% | 94.4% | 102% | 88.6% | 96.9% | 100% | 46.3% | 88.8% | 99.8% | 108% | 102% | 104%
